In the library only some 19% were active in any assay of this set; here they are far more common.
TDP1 inh – qHTS Assay for Inhibitors of Tyrosyl-DNA Phosphodiesterase (TDP1); Tyrosyl-DNA phosphodiesterase 1 (Homo sapiens), Q9NUW8; recombinant TDP1, AlphaScreen DNA substrate cleavage; Potency, µM (titrated, usually from 130 µM), for the others: at the top dose activity change, negative = inhibition, hits mostly inhibitors; hit rate 0.28% among 350,000; AID 485290, 2010; further: potency means the concentration at half of the fitted maximal effect; nearly all actives have a fitted effect of over 40% in size
Target sequence (Q9NUW8 whole entry, looked up): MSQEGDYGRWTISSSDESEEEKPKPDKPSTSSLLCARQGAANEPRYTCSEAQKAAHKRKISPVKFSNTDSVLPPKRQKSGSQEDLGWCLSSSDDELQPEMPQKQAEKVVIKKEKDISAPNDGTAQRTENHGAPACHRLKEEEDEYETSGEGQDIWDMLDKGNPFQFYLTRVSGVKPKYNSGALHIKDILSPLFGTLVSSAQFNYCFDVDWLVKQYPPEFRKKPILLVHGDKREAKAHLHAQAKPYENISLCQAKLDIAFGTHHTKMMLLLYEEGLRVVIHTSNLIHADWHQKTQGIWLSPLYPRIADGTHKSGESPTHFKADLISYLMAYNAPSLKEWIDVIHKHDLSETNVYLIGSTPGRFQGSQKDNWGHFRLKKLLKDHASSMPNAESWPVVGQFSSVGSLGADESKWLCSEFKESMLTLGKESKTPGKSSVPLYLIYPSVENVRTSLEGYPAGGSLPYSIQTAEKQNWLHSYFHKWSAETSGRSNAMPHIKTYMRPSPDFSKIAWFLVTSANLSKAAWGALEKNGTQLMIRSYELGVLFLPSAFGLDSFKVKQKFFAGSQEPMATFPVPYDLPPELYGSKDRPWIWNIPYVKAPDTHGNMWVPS
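Compounds were preincubated with Tdp1 (1 nM final) for 15 min at room temperature before substrate (15 nM final) started a 5 min reaction; beads (10 ug/ml final) were then added for 10 min before AlphaScreen detection.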
DT40 TDP1 no CPT – qHTS for Inhibitors of human tyrosyl-DNA phosphodiesterase 1 (TDP1): qHTS in cells in absence of CPT | DT40 Tdp1-/- hTDP1 cells, no CPT, ATP luminescence, 48 h | hit rate 15% among 420,000 | AID 686978, 2013 | Potency, µM (series often up to 46.2 µM), without a hit: at the top dose activity change, negative = growth inhibition, most hits filed as inhibitors; further: potency means the concentration at half of the fitted maximal effect; nearly all actives have a fitted effect of over 55% in size
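A cellular qHTS used chicken DT40 cells lacking endogenous Tdp1 but carrying stably transfected human TDP1. Compounds were applied without camptothecin, and cell growth kinetics were judged by ATP-dependent luminescence after ≥48 hr.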
ELG1 repair inh – qHTS screen for small molecules that inhibit ELG1-dependent DNA repair in human embryonic kidney (HEK293T) cells expressing luciferase-tagged ELG1 | HEK293T ELG1-luciferase reporter, luminescence, 16 h; DNA damage induced by 5-fluorouridine | Potency, µM (series often up to 46.1 µM), inactives show at the top dose activity change, negative = inhibition, most hits filed as inhibitors | hit rate 2.3% among 330,000 | AID 504467, 2011; further: potency means the concentration at half of the fitted maximal effect; nearly all actives have a fitted effect of over 55% in size
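HEK293T cells expressing luciferase-tagged ELG1 (2,000/well) received 5-Fluorouridine plus compound or DMSO for 16 hr at 37 °C. Luciferase was read by ONE-Glo luminescence after 30 min at room temperature.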
TDP1 cell CPT – qHTS for Inhibitors of human tyrosyl-DNA phosphodiesterase 1 (TDP1): qHTS in cells in presence of CPT; chicken DT40 Tdp1-/-;hTDP1 cells + 20 nM CPT, ATP luminescence, 48 h; Potency, µM (titrated, usually from 46.2 µM), without a hit: top-dose activity change, negative = growth inhibition, actives largely listed as inhibitors; hit rate 12% among 420,000; further: potency means the concentration at half of the fitted maximal effect; nearly all actives have a fitted effect of over 55% in size
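Chicken DT40 Tdp1-/- cells stably complemented with human TDP1 were seeded at 400 cells/well in medium containing 20 nM camptothecin, exposed to pin-transferred compounds, and grown at 37 °C for at least 48 hr. Viability was read as ATP luminescence.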
Giardia kill – Small Molecules that selectively kill Giardia lamblia: qHTS; activity change, % at 7.66 µM, hits read low; AID 540267, 2011; Giardia lamblia trophozoite viability; hit rate 0.15% among 340,000; in the data active means activity change below about -80%; inconclusive means between about -30% and that limit;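 further: parasites exposed to compound for two days anaerobically before the ATP read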
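Trophozoites 100 cells/well + cpd; 48 hrs, 37 deg C, anaerobic. ATPLite 1-Step added, 15-30 min RT, luminescence read (ATP-based viability).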
IL1B secr inh – qHTS for Inhibitors of Inflammasome Signaling: IL-1-beta AlphaLISA Primary Screen | THP-1 LPS/ATP IL-1B secretion, AlphaLISA, 16 h; stronger effect = lower value | activity change, % at 57.5 µM | hit rate 4.7% among 360,000; in the data active means activity change below about -50%; inconclusive means mostly about -30% to -49%
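Secreted IL-1B measured by AlphaLISA bead assay after 16 h compound exposure of THP-1 cells; compounds (final up to 57.5 uM) added 1 h before LPS (250 ng/mL) and ATP (1.25 mM) stimulation; lower signal means less secretion.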
An asterisk follows results filed as active; u = inconclusive; x = no result shown. Unless noted, the call rests on the fitted dose curve; in most records, active means well fitted curve in the direction sought with a large enough effect; inconclusive means small, poorly fitted or top-dose-only effect, or another doubt; inactive means no such curve, though single readings can be large; an effect the other way counts as inactive or inconclusive. On the % scale 0 is the no-effect control and ±100 the full control effect.

SMILES | TDP1 inh | DT40 TDP1 no CPT | ELG1 repair inh | TDP1 cell CPT | Giardia kill | IL1B secr inh
CCOc1ccccc1NC(=O)C(Cc1ccccc1)NS(=O)(=O)c1ccc(Br)s1 (centres undefined) | 0.0% | u | x | 23.1µM* | x | x
Cn1c(=O)oc2cc(S(=O)(=O)N3CCC(C(=O)NCc4ccccc4Cl)CC3)ccc21 | 0.8% | 3.4% | u | 3.2% | -20.7 | 3.9
Cc1nnc2c(NC3CCCC3)nc3ccccc3n12 | 2.6% | u | u | -14.7% | 0.1 | 52.3
COc1cc(NC(=O)CC(C)n2nc(C)cc2C)cc(OC)c1 (centres undefined) | 4.5% | -28.9% | x | -2.2% | x | x
CN(CC(=O)Nc1ccc(S(=O)(=O)N2CCCC2)cc1)CC(=O)Nc1cccc(F)c1 | 0.0% | 23.1µM* | u | 18.4µM* | 17.5 | -17.1
CC1(C)COC(c2ccc3c(c2)OCO3)OC1 | x | -9.0% | x | 8.9% | -25.0 | 15.1
CC1(C(=O)NCc2ccc(Cl)c(Cl)c2)Oc2ccccc2NC1=O (centres undefined) | 0.0% | u | 2.7% | -2.2% | -2.1 | -17.2
COc1cc(OC)cc(-c2cc3nc(C)c(CCC(=O)NC(C)CCc4ccco4)c(C)n3n2)c1 (centres undefined) | 11.4% | 16.4µM* | 12.6µM* | u | 4.5 | -20.5
COc1ccc(/C=C/C(=O)OC(C)CN2CCCCC2)cc1 (centres undefined) | x | -0.3% | 12.8% | -23.3% | 6.5 | -18.1
O=C(COC(=O)C1(c2ccc(Cl)cc2)CCCC1)NCc1ccco1 | 0.0% | -25.5% | -16.9% | 0.0% | -15.5 | -5.8
C=CCN1C(=O)/C(=C\C(C)=C\c2ccccc2)SC1=S | x | u | u | 13.9% | 0.4 | u
COc1ccc(OC)c(/C=C/C(=O)N2C(=O)c3cccc(N)c3C2=O)c1 | -6.7% | 5.17µM* | u | 4.61µM* | -1.9 | -121.4*
NS(=O)(=O)c1ccc(CCNC(=O)CNC(=O)c2ccccc2F)cc1 | x | -2.2% | 15.1% | 1.4% | 6.5 | 34.0
CN(C(=O)CSc1nnc(-c2c[nH]c3ccccc23)n1C1CC1)C1CCS(=O)(=O)C1 (centres undefined) | 1.0% | 6.6% | 5.6% | 9.9% | -5.1 | 34.8
CCCOc1ccc(N2C(=O)CC(N(CCc3ccc(OC)c(OC)c3)C(=S)Nc3ccccc3)C2=O)cc1 (centres undefined) | 2.7% | u | 16.4µM* | u | -5.4 | 28.7
O=C(COC(=O)c1cccc(S(=O)(=O)N2CCCC2)c1)Nc1cccc(Br)c1 | x | -5.1% | x | -12.0% | x | -6.6
CCc1cccc(NC(=O)CCNS(=O)(=O)c2ccc3c(c2)oc(=O)n3C)c1 | 2.1% | 21.7% | 0.2% | -8.5% | -9.3 | 10.0
CC(=O)c1cccc(NC(=O)CN(C)S(=O)(=O)c2cccc3nsnc23)c1 | 2.7% | -18.5% | 3.5% | -16.3% | -1.9 | 16.6
O=C(CCC(=O)Nc1ccc(F)cc1)N/N=C/c1ccccc1O | 3.0% | u | 10.1% | u | -13.5 | 150.4
O=C(O)CCC(=O)N1CCc2cc(S(=O)(=O)NCc3ccc(F)cc3)ccc21 | 1.2% | -9.5% | x | -5.3% | x | x
CCCCc1nn2c(=O)cc(COC(=O)c3cccc(NC(=O)c4cccc(Cl)c4)c3)nc2s1 | 1.2% | -2.5% | x | -2.5% | x | x
Cc1ccc(C(=O)CC(=O)c2cccc(F)c2)c(O)c1 | 7.9% | 6.51µM* | 0.0% | 7.31µM* | -2.3 | 62.1
Cc1cc(C)c(Nc2nc3ccccc3n3c(C)nnc23)c(C)c1 | 6.5% | 13µM* | x | 14.6µM* | x | x
CCOc1ccc(CCNC(=O)c2cc3n(n2)CCCN(Cc2ccc(C)cc2)C3=O)cc1OCC | 8.8% | 14.6µM* | x | 9.2µM* | x | x
NC1=NC[C@H](Cc2ccc(O)cc2)N1CC1CCCCC1 | 3.8% | 14.6µM* | -3.2% | u | u | -3.9
Cc1ccccc1C(=O)N1CCN(C(c2ccccc2)c2ccccc2)CC1 | 0.0% | 23.1µM* | u | u | -7.4 | -28.7
Cc1cc(C(=O)N2CCCC(C(=O)c3ccc4ccccc4c3)C2)nn1C (centres undefined) | 2.7% | 20.6µM* | 8.8% | u | -28.0 | -8.7

High-throughput results from PubChem.
